This is part of a sample that, as a whole, favours compounds with a hit. Of some 83,000 tested, about 20% had one in any assay.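 In brief: 96-well plates, 48 h treatment, single concentration, percent growth endpoint.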 Activity calls are given as the source filed them. How the source made its calls: active means growth percent below 10; inactive means the rest.
Assays:
Assay in all cases: NCI-60 one-dose screen, 48 h (100 = growth as untreated, 0 = no growth, -100 = all killed)
Conditions in all cases: 10 µM unless noted
[1] = system: SK-MEL-2 melanoma
[2] = system: EKVX NSCLC
[3] = system: SN12C renal
[4] = system: UO-31 renal
[5] = system: TK-10 renal
[6] = system: ACHN renal
[7] = system: CAKI-1 renal
[8] = system: A498 renal
[9] = system: CCRF-CEM leukemia
[10] = system: MOLT-4 leukemia
[11] = system: SR leukemia
[12] = system: OVCAR-8 ovarian
[13] = system: OVCAR-5 ovarian
[14] = system: OVCAR-4 ovarian
[15] = system: SK-OV-3 ovarian
[16] = system: IGROV1 ovarian
[17] = system: OVCAR-3 ovarian
[18] = system: HS 578T breast
[19] = system: RPMI-8226 leukemia
[20] = system: NCI/ADR-RES ovarian

Measured: growth

Cc1c(C(=O)NCCCc2ccccc2)sc2ncc(-c3ccc(Br)cc3)n12
inactive: [1] 115% | [2] 106% | [3] 98.7% | [4] 92% | [5] 135% | [6] 103% | [7] 101% | [8] 110% | [9] 96.8% | [10] 99.8% | [11] 106% | [12] 105% | [13] 107% | [14] 111% | [15] 99.5% | [16] 100% | [17] 112% | [18] 104%

C=C1C(=O)O[C@H]2[C@H]1CC/C(COC(=O)CCC(=O)NCCOCCOCC(=O)Nc1ccc(OC)c(C(N)=O)c1O)=C\CC[C@@]1(C)O[C@@H]21
inactive: [1] 89.7% | [2] 94.4% | [3] 92.7% | [4] 92% | [5] 96% | [6] 87.3% | [7] 81.2% | [8] 101% | [9] 53.7% | [10] 97.1% | [11] 46.8% | [19] 87% | [13] 109% | [14] 110% | [15] 96.7% | [16] 59.2% | [17] 85% | [18] 109% | [20] 103%

CCN(CC)c1ccc(C2=NN(C(C)=O)C(c3cc(OC)c(OC)c(OC)c3)C2)cc1 (stereo unspecified)
active: [4] -19% | [8] -22.1% | [10] 5.57% | [11] -23.6% | [19] 2.54% | [16] -45.1% | [17] -64.8% | [18] -12.2% | [20] -23.9%
inactive: [1] 31.8% | [2] 29.8% | [3] 38.5% | [5] 39.9% | [6] 40.3% | [7] 21% | [9] 12.6% | [13] 39% | [14] 46.9% | [15] 31.5%

Cc1cccc2c(=O)c3c(sc12)c(NCc1ccccc1)nc1ccccc13
inactive: [1] 101% | [2] 89.7% | [3] 93.6% | [4] 66.5% | [5] 105% | [6] 90.9% | [7] 76.4% | [8] 72.4% | [9] 100% | [10] 92.1% | [11] 74.4% | [12] 100% | [13] 75.6% | [14] 87.6% | [15] 88.7% | [16] 74.3% | [17] 106% | [18] 98.7% | [20] 97.2%

Cc1cc(=O)[nH]c(=O)n1Cc1cn(-c2c3ccccc3nc3ccccc23)nn1
inactive: [1] 107% | [2] 103% | [3] 88.7% | [4] 82.6% | [5] 96.1% | [6] 87.4% | [7] 91% | [8] 101% | [9] 64.7% | [10] 48.5% | [11] 11.4% | [19] 55.5% | [13] 120% | [14] 106% | [15] 96.2% | [16] 33% | [17] 90.7% | [18] 100% | [20] 106%

CCCCCCCCCCCCCCCCCCOc1ccccc1CCCOP(=O)(O)OCC[N+](C)(C)C
active: [5] 1.65%
inactive: [1] 102% | [2] 74.1% | [3] 60.9% | [4] 68.5% | [6] 84.5% | [7] 43.4% | [8] 54.1% | [9] 34% | [10] 33.7% | [11] 11.4% | [12] 64.8% | [13] 75.6% | [14] 89.9% | [15] 85% | [16] 15.5% | [17] 84.5% | [18] 93.5%

Cc1ccc(-c2nc(N3CCN(C(=O)Nc4ccc(Cl)c(C(F)(F)F)c4)CC3)c3ccccc3n2)cc1
inactive: [1] 96.5% | [2] 79.4% | [3] 74.8% | [4] 53.6% | [5] 93.7% | [6] 71.5% | [7] 53.6% | [8] 45.9% | [9] 65.8% | [10] 49.2% | [11] 75% | [12] 73.6% | [13] 86.9% | [14] 77.8% | [15] 81.7% | [16] 78.2% | [17] 74.8% | [18] 82.2% | [20] 69.1%

Cc1ccc(-c2cnc3sc(C(=O)NCCc4ccccc4)c(C)n23)cc1
inactive: [1] 108% | [2] 86.8% | [3] 93.2% | [4] 75.1% | [5] 139% | [6] 94.2% | [7] 94.1% | [8] 101% | [9] 64.7% | [10] 87% | [11] 110% | [12] 96.9% | [13] 98.5% | [14] 67% | [15] 84.6% | [16] 80.5% | [17] 79.4% | [18] 86.4% | [20] 104%

NS(=O)(=O)c1ccc(N=Nc2ccc(-c3nn4cc(-c5ccccc5)nc4s3)cc2)cc1
inactive: [1] 99.4% | [2] 96.7% | [3] 108% | [4] 89.4% | [5] 88.5% | [6] 99.8% | [7] 85.9% | [8] 97.5% | [9] 111% | [10] 105% | [11] 90.6% | [19] 105% | [13] 103% | [14] 99.7% | [15] 88.8% | [16] 117% | [17] 102% | [18] 94.2% | [20] 107%

O=c1c2cc(F)ccc2sc2c(NCCCNCCO)nc3ccccc3c12
active: [6] 8.85% | [7] -9.01% | [8] 2.69% | [9] 6.27% | [10] -31.6% | [11] -45.1% | [17] -14.6%
inactive: [1] 90.9% | [2] 51.9% | [3] 46.9% | [4] 10.9% | [5] 41% | [12] 26% | [13] 63.4% | [14] 33.3% | [15] 79.7% | [16] 22.4% | [18] 34.5%

CCOC(=O)C1=C(N)Oc2c(sc3c(C)cccc23)C1c1ccc(Cl)cc1 (stereo unspecified)
active: [7] 2.8% | [8] 3.91% | [17] 0.78%
inactive: [1] 46.6% | [2] 48.3% | [3] 38.6% | [4] 38.5% | [5] 78.7% | [6] 39.5% | [9] 17% | [10] 32.9% | [11] 17.5% | [12] 36.8% | [13] 41.6% | [14] 56.6% | [15] 54.7% | [16] 22.6% | [18] 18.9% | [20] 24.6%

CCc1cccc2c3c(sc12)C(c1ccc(F)cc1)C(C#N)=C(N)O3 (stereo unspecified)
active: [8] 7.3%
inactive: [1] 57% | [2] 51% | [3] 32.7% | [4] 48.9% | [5] 77.8% | [6] 30.1% | [7] 14.5% | [9] 15.1% | [10] 17.3% | [11] 27.3% | [12] 32.9% | [13] 32.6% | [14] 60.4% | [15] 78.5% | [16] 31.1% | [17] 10.9% | [18] 26.7% | [20] 14%

COc1ccccc1/C=C1\Oc2cc(OCCN3CCC(Cc4ccccc4)CC3)ccc2C1=O
inactive: [1] 116% | [2] 86% | [3] 88.8% | [4] 65.5% | [5] 94.5% | [6] 105% | [7] 82.5% | [8] 47.7% | [9] 70.7% | [10] 72.2% | [12] 81.2% | [13] 89.3% | [14] 93.2% | [15] 106% | [16] 82.6% | [17] 98% | [18] 82.8% | [20] 89.2%
active: [11] 5.96%

COc1ccc(/C=C2\Oc3cc(OCCN4CCC(Cc5ccccc5)CC4)ccc3C2=O)cc1OC
active: [11] -1.05%
inactive: [1] 104% | [2] 70.4% | [3] 65.6% | [4] 51.9% | [5] 95.3% | [6] 96.8% | [7] 74.2% | [8] 69.7% | [9] 55.9% | [10] 46.7% | [12] 39.1% | [13] 93.4% | [14] 79.3% | [15] 87.8% | [16] 82.1% | [17] 87% | [18] 74.6% | [20] 70.9%

N#C/C(=C\c1ccc(F)cc1)n1nc2cccc(F)c2n1
inactive: [1] 58.7% | [2] 71.1% | [3] 76.2% | [4] 41% | [5] 60.7% | [6] 42.9% | [7] 24.8% | [8] 11.7% | [9] 25.6% | [10] 52.3% | [11] 13.7% | [12] 81.2% | [13] 79.7% | [14] 34% | [15] 74.9% | [16] 73.1% | [18] 27.6%
active: [17] -3.76% | [20] 8.9%

CC([C@H]1CCC2C3CCC4C[C@@H](NC=O)CC[C@]4(C)C3CC[C@@]21C)N(C)C (stereo partly specified)
active: [1] -7.03% | [4] 0.264% | [6] 6.15% | [7] -10.1% | [9] -21.6% | [10] -49.9% | [11] -38.7% | [14] -18.6% | [17] -34.3% | [18] -2.92%
inactive: [2] 29% | [3] 19.9% | [5] 49.1% | [8] 29.1% | [12] 41.1% | [13] 67.8% | [15] 42.5% | [16] 25.6% | [20] 27.1%

Reference: PubChem BioAssay (NCI)
